Laboratory results as given in PubChem BioAssay (EPA / NIEHS).
Inconclusive results are not listed. Active and inactive are the calls of the source. Rule for the calls: active = hit-call score of the fitted dose curve at least 0.9, where 1 is the maximum; inconclusive = response in the unintended direction; inactive = score below 0.9.

Key:
[1] = target: mouse Cholecystokinin, CCK2 Receptor (CCKB), Cckbr (gene 12426) (UniProt P56481); test: NVS_GPCR_mCKKBCentral: NovaScreen (NVS) G Protein-Coupled Receptor Assay for mouse Cholecystokinin, CCK2 Receptor (CCKB) (AID 2283293)
Method in brief: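 Mouse forebrain membrane preparation incubated 2 h with chemical and radioligand; bound radioactivity counted after filtration. Single-concentration duplicate screen at 25 uM, then concentration series to 50 uM max for hits, DMSO as baseline.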

[2] = target: guinea pig Serotonin, 5-Hydroxytryptamine Receptor 4 (5HT4), HTR4 (gene 100135548) (UniProt O70528); test: NVS_GPCR_g5HT4: NovaScreen (NVS) G Protein-Coupled Receptor Assay for guinea pig Serotonin, 5-Hydroxytryptamine Receptor 4 (5HT4) (AID 2283294)
Method in brief: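 Compounds first screened in duplicate at 25 uM, actives followed up in concentration series. Binding measured as displacement of specific radioligand from guinea pig striatal membranes, 1 h, filter-based scintillation read-out versus DMSO baseline.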

[3] = target: rat Serotonin, 5-Hydroxytryptamine Receptor (5HT), Non-Selective Binding, Htr1a (gene 24473) (UniProt P19327); test: NVS_GPCR_r5HT_NonSelective: NovaScreen (NVS) G Protein-Coupled Receptor Assay for rat Serotonin, 5-Hydroxytryptamine Receptor (5HT), Non-Selective Binding (AID 2283295)
Method in brief: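 Rat cortex membrane preparation incubated 1 h with radioligand and test chemical; bound radioactivity counted after filtration. Screening began in duplicate at 25 uM with concentration-series follow-up; fitting relative to DMSO.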

[4] = target: rat Adrenergic, Alpha 1A Receptor (Adra1A), Adra1a (gene 29412) (UniProt P43140); test: NVS_GPCR_rAdra1A: NovaScreen (NVS) G Protein-Coupled Receptor Assay for rat Adrenergic, Alpha 1A Receptor (Adra1A) (AID 2283296)
Method in brief: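 Filter radiodetection after 1 h competitive binding on CEC-pretreated rat cortical membranes. Duplicate single-point screening at 25 uM; active chemicals retested across concentration series.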

[5] = target: Adra2b (gene 24174) (UniProt P19328); test: NVS_GPCR_rmAdra2B: NovaScreen (NVS) G Protein-Coupled Receptor Assay for hybird cells Adrenergic, Alpha 2B Receptor (Adra2B) (AID 2283306)
Method in brief: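 Compounds screened first at 25 uM in duplicate, with actives followed up in concentration-response; specific radioligand displacement from hybrid neuroglioma/blastoma cell membrane preparations measured by filter scintillation counting after 1 h, normalized to DMSO.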

[6] = target: rat Neurokinin-1 Receptor (NK1), Tacr1 (gene 24807) (UniProt P14600); test: NVS_GPCR_rNK1: NovaScreen (NVS) G Protein-Coupled Receptor Assay for rat Neurokinin-1 Receptor (NK1) (AID 2283309)
Method in brief: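 Competitive radioligand binding to NK1 in rat submaxillary membranes, 1 h incubation, filtration and scintillation read-out. Compounds first screened at 25 uM in duplicate, then concentration-response for actives; signal loss relative to DMSO.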

[7] = target: rat Neurokinin-3 Receptor (NK3), Tacr3 (gene 24808) (UniProt P16177); test: NVS_GPCR_rNK3: NovaScreen (NVS) G Protein-Coupled Receptor Assay for rat Neurokinin-3 Receptor (NK3) (AID 2283310)
Method in brief: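 Filter-based radioligand displacement on rat cortex membrane preparations, read by scintillation 2 h post-dose. Chemicals first tested in duplicate at 25 uM; actives followed up in concentration series with a 50 uM maximum.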

[8] = target: rat Opioid Receptor, Non-selective Sodium (Na+) Binding, Oprm1 (gene 25601) (UniProt P33535); test: NVS_GPCR_rOpiate_NonSelectiveNa: NovaScreen (NVS) G Protein-Coupled Receptor Assay for rat Opioid Receptor, Non-selective Sodium (Na+) Binding (AID 2283311)
Method in brief: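 Filtration radioligand binding on rat forebrain membrane preparations, read 1.5 h after dosing. Single-concentration 25 µM primary screen in duplicate, followed by singleton concentration series to 50 µM max for actives; DMSO baseline.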

[9] = target: rat Somatostatin Receptor (SST), Sstr1 (gene 25033) (UniProt P28646); test: NVS_GPCR_rSST: NovaScreen (NVS) G Protein-Coupled Receptor Assay for rat Somatostatin Receptor (SST) (AID 2283314)
Method in brief: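 Single-concentration duplicate screen (25 uM), then concentration-response up to 50 uM for chemicals passing a threshold such as 30% inhibition. Membranes came from rat forebrain. Binding was measured 1 h post-dose by filter radiodetection and scintillation, relative to DMSO.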

[10] = target: rat Neonicotinoid receptor (NNR), Chrna7 (gene 25302) (UniProt Q05941); test: NVS_LGIC_rNNR_BungSens: NovaScreen (NVS) Ligand-Gated Ion Channel Assay for rat Neonicotinoid receptor (NNR) (AID 2283315)
Method in brief: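 Rat cortical membrane preparation incubated 2.5 h with tritiated or iodinated radioligand and test chemical. Bound radioactivity was filtered and counted by scintillation, and displacement was analysed against DMSO.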

[11] = target: rat Opioid Receptor, Non-selective Binding, Oprm1 (gene 25601) (UniProt P33535); test: NVS_GPCR_rOpiate_NonSelective: NovaScreen (NVS) G Protein-Coupled Receptor Assay for rat Opioid Receptor, Non-selective Binding (AID 2283318)
Method in brief: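 Filter-based radioligand displacement using rat forebrain membrane preparations, measured 1.5 h post-dosing. Single-concentration duplicate screen at 25 uM, follow-up in concentration series; activity taken as signal loss relative to DMSO.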

[12] = NVS_IC_rCaDHPRCh_L: NovaScreen (NVS) Ion Channel Assay for rat Calcium Channel, Type L, Dihydropyridine Site (CaDHPRCh_L) (AID 2283320)
Method in brief: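 Rat cortex membrane preparation; dihydropyridine-site radioligand displacement read 1 h post-dose by filtration and scintillation. Primary single-point screen 25 uM in duplicate, then concentration series to 50 uM maximum; DMSO as negative control.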

[13] = target: Sodium channel protein type 1 subunit alpha (Rattus norvegicus) (UniProt P04774); test: NVS_IC_rNaCh_site2: NovaScreen (NVS) Ion Channel Assay for rat Sodium Channel, Site 2 (NaCh) (AID 2283322);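 note: hit means loss of radioligand binding signal relative to DMSO so AC50 marks displacement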
Method in brief: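 Initial duplicate single-point testing at 25 uM, followed by concentration-response runs for actives. Binding of radioligand to rat forebrain membranes quantified after 1 h via filter-based radiodetection.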

[14] = target: guinea pig Bradykinin Receptor B2 (BK2), BDKRB2 (gene 100135486) (UniProt O70526); test: NVS_GPCR_gBK2: NovaScreen (NVS) G Protein-Coupled Receptor Assay for guinea pig Bradykinin Receptor B2 (BK2) (AID 2283292)
Method in brief: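 Guinea pig ileum membrane preparation incubated 1 h with radioligand and test chemical; bound counts measured after filtration. Primary duplicate screening at 25 uM, then singleton concentration series with a 50 uM top dose; DMSO as baseline.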

[15] = target: rat Adrenergic Receptor, Alpha 2 (Adra2), Non-selective Binding, Adra2a (gene 25083) (UniProt P22909); test: NVS_GPCR_rAdra2_NonSelective: NovaScreen (NVS) G Protein-Coupled Receptor Assay for rat Adrenergic Receptor, Alpha 2 (Adra2), Non-selective Binding (AID 2283299)
Method in brief: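 Filter-based scintillation counting of radioligand binding to rat cortical membrane receptors, measured 1.25 hours post-dosing; loss of signal versus DMSO indicates displacement. Initial single-concentration duplicate at 25 uM, then concentration series.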

[16] = target: rat Vasopressin 1 Receptor (V1), Avpr1a (gene 25107) (UniProt P30560); test: NVS_GPCR_rV1: NovaScreen (NVS) G Protein-Coupled Receptor Assay for rat Vasopressin 1 Receptor (V1) (AID 2283316)
Method in brief: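 Concentration-response up to 50 uM for chemicals passing a threshold such as 30% inhibition in an initial duplicate 25 uM screen. Displacement of radioligand from rat liver membranes measured after 1.5 h by filtration and scintillation.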

[17] = tested on: NCBI gene 24521; test: NVS_IC_rKATPCh: NovaScreen (NVS) Ion Channel Assay for rat Potassium Channel, ATP-Sensitive (KATPCh) (AID 2283319)
Method in brief: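 Primary duplicate screen at 25 uM, then singleton concentration series to 50 uM maximum, in a rat cortex membrane radioligand displacement assay. Binding measured by filtration and scintillation 2 h post-dose; DMSO baseline.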

[18] = target: rat Adrenergic Receptor, Beta (Adrb), Non-selective Binding, Adrb1 (gene 24925) (UniProt P18090); test: NVS_GPCR_rAdrb_NonSelective: NovaScreen (NVS) G Protein-Coupled Receptor Assay for rat Adrenergic Receptor, Beta (Adrb), Non-selective Binding (AID 2283298)
Method in brief: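 Rat cortical membranes incubated 1 h with beta-adrenergic radioligand and test chemical; bound ligand measured by filtration and scintillation counting. Screen at 25 uM duplicate, then concentration series with 50 uM maximum; loss of signal versus DMSO.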

Chain of rat Adrenergic, Alpha 1A Receptor (Adra1A), Adra1a (gene 29412) (P43140 whole entry, looked up): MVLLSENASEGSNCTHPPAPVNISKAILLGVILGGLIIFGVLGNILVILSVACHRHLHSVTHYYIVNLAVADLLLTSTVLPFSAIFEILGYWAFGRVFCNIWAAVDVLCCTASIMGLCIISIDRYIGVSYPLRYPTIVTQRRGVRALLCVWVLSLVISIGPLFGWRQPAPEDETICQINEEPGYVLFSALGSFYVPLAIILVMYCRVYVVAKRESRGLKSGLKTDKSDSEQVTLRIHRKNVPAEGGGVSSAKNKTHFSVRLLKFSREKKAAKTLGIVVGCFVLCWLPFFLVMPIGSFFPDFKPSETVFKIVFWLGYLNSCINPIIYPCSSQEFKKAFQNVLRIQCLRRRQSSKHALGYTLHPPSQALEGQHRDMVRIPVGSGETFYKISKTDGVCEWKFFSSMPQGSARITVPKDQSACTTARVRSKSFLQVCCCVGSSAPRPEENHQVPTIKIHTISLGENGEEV
Chain of rat Serotonin, 5-Hydroxytryptamine Receptor (5HT), Non-Selective Binding, Htr1a (gene 24473) (P19327 whole entry, looked up): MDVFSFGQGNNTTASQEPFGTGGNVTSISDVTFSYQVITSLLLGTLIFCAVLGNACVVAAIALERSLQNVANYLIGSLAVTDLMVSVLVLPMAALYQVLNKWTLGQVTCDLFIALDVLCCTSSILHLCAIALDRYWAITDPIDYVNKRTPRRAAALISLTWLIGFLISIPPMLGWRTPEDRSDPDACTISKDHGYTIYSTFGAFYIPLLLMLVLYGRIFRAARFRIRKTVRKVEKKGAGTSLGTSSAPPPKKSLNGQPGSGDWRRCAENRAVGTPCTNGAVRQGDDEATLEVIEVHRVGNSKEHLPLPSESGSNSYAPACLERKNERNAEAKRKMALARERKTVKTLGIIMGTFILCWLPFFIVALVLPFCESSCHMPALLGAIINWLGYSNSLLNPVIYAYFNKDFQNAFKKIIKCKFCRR
Chain of rat Adrenergic Receptor, Alpha 2 (Adra2), Non-selective Binding, Adra2a (gene 25083) (P22909 whole entry, looked up): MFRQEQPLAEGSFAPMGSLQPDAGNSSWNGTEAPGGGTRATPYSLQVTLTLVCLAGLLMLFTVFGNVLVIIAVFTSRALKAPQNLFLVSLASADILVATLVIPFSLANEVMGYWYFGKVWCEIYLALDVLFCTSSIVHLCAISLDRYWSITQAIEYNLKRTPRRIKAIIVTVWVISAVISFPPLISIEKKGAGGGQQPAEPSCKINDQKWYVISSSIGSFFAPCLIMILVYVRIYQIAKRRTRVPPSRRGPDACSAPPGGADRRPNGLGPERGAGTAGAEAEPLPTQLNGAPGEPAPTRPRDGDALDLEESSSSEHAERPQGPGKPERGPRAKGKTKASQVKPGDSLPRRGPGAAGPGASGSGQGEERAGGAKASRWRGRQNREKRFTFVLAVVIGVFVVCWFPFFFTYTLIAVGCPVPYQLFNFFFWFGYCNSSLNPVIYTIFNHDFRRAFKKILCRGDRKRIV
Chain of Adra2b (gene 24174) (P19328 whole entry, looked up): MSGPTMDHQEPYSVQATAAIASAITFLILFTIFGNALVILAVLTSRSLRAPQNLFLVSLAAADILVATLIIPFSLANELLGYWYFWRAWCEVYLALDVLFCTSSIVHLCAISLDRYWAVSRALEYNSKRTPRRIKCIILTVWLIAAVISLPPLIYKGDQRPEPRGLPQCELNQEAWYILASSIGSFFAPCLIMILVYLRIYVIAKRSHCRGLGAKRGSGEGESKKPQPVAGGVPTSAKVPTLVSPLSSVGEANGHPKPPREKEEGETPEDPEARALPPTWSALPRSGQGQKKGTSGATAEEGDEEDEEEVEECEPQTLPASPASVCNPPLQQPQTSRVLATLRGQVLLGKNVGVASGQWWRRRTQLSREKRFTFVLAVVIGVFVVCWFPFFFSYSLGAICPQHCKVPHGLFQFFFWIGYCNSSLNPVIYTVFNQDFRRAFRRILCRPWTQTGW
Chain of rat Adrenergic Receptor, Beta (Adrb), Non-selective Binding, Adrb1 (gene 24925) (P18090 whole entry, looked up): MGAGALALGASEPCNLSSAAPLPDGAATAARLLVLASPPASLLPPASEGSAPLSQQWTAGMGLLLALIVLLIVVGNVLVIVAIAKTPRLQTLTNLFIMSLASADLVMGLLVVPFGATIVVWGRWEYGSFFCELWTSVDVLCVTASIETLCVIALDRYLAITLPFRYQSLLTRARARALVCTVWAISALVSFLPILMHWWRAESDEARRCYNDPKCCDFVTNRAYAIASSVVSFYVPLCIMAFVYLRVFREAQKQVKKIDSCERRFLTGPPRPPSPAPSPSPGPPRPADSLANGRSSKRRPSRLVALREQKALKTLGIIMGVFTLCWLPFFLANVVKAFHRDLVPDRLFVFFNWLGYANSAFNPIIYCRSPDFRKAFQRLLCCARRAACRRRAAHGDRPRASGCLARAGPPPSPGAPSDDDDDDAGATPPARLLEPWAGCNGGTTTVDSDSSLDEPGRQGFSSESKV
Chain of rat Opioid Receptor, Non-selective Sodium (Na+) Binding, Oprm1 (gene 25601) (P33535 whole entry, looked up): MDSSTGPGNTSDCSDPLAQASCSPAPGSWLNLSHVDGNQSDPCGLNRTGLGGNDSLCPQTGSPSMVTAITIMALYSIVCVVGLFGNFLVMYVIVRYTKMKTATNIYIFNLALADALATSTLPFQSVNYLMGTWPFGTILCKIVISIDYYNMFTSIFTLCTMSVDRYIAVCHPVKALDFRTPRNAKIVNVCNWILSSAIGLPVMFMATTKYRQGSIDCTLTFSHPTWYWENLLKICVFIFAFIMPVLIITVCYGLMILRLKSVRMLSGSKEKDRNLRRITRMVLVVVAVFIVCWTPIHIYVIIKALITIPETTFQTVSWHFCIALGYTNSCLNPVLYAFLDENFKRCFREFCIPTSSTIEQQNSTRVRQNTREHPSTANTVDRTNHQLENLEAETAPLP
Chain of rat Opioid Receptor, Non-selective Binding, Oprm1 (gene 25601) (P33535 whole entry, looked up): as above
Chain of rat Neonicotinoid receptor (NNR), Chrna7 (gene 25302) (Q05941 whole entry, looked up): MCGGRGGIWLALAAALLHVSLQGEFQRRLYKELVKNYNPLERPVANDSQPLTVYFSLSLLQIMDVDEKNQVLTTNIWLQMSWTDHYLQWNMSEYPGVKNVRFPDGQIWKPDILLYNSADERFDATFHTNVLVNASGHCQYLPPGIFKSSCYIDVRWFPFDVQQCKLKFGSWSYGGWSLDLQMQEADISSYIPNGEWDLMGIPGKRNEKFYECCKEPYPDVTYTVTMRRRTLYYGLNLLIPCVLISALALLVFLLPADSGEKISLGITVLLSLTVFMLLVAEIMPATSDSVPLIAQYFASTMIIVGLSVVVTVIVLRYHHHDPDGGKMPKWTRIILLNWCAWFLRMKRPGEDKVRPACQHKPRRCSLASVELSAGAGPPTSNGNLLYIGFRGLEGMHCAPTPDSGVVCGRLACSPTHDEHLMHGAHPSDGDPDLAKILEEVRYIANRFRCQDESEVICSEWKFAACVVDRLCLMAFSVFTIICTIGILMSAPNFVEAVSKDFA
Chain of guinea pig Serotonin, 5-Hydroxytryptamine Receptor 4 (5HT4), HTR4 (gene 100135548) (O70528 whole entry, looked up): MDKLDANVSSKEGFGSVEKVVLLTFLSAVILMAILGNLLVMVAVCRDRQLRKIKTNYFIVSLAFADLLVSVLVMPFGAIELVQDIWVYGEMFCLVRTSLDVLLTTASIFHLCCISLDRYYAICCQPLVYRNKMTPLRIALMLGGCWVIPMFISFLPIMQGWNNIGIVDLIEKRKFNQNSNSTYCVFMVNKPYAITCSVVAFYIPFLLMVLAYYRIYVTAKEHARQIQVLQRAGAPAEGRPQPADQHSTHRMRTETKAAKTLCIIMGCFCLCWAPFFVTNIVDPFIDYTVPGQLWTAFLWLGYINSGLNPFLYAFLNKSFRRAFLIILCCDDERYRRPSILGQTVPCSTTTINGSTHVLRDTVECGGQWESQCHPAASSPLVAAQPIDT
Chain of rat Neurokinin-3 Receptor (NK3), Tacr3 (gene 24808) (P16177 whole entry, looked up): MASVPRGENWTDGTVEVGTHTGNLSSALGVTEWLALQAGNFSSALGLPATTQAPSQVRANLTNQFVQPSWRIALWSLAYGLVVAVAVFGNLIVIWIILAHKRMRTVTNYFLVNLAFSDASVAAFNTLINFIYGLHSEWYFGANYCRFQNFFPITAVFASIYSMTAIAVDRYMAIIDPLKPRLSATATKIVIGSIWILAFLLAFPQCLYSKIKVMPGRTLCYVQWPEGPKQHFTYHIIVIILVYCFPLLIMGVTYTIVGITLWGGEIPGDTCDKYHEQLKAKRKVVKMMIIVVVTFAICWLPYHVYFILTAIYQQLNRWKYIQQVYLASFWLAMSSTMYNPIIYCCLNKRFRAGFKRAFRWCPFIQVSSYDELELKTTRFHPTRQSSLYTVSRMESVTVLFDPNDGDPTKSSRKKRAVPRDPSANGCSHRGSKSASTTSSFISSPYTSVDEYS
Chain of rat Neurokinin-1 Receptor (NK1), Tacr1 (gene 24807) (P14600 whole entry, looked up): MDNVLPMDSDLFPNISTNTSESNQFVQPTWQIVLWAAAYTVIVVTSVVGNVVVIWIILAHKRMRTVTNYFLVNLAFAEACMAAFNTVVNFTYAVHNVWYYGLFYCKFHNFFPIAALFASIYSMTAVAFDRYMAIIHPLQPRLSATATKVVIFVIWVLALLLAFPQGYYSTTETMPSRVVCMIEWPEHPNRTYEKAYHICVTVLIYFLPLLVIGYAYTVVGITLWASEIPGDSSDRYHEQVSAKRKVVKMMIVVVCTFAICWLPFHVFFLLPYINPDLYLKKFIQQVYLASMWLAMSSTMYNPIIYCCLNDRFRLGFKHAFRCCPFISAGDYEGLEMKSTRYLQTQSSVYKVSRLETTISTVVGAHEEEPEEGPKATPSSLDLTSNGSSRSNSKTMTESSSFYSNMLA

CNS(=O)(=O)c1cc(C(=O)N2CCC(CCN3C4CCC3CC(n3c(C)nc5ccccc53)C4)(c3cccc(F)c3)CC2)c(Cl)cc1F (stereo unspecified)
outcome [1]: inactive
outcome [2]: inactive
outcome [3]: inactive
AC50 [4]: 14.9 µM (active)
AC50 [5]: 7.6 µM (active)
AC50 [6]: 25 µM (active)
AC50 [7]: 5.41 µM (active)
AC50 [8]: 16.1 µM (active)
outcome [9]: inactive
AC50 [10]: 26.3 µM (active)
AC50 [11]: 10.1 µM (active)
AC50 [12]: 6.97 µM (active)
AC50 [13]: 13.1 µM (active)

COCCOc1cc2cc(C(=O)NC3CCN(C(C)C)CC3)n(CC(=O)Nc3ccc(Cl)cn3)c2cn1
outcome [14]: inactive
AC50 [4]: 14.7 µM (active)
AC50 [15]: 10.1 µM (active)
AC50 [13]: 25.8 µM (active)

O=C(NS(=O)(=O)/C=C/c1ccccc1)c1ccc(F)cc1Cl
outcome [10]: inactive

O=P(OC(CCl)CCl)(OC(CCl)CCl)OC(CCl)CCl
AC50 [12]: 6.41 µM (active)
outcome [13]: inactive

O=C(CCCCCCCCc1cccnc1)N1CCC(C=C(c2ccccc2)c2ccccc2)CC1
outcome [16]: inactive

CCCCCCCCO
outcome [17]: inactive

CCC(C)(C)C(=O)O[C@H]1C[C@@H](C)C=C2C=C[C@H](C)[C@H](CC[C@@H]3C[C@@H](O)CC(=O)O3)[C@H]21
outcome [15]: inactive

CCCCCCCCCCCCCCCO
outcome [8]: inactive

Oc1ccc2c(c1)-c1ccccc1C2
AC50 [2]: 6.87 µM (active)

CC(C)CC(C)(O)C#CC(C)(O)CC(C)C (stereo unspecified)
outcome [13]: inactive

Cc1ccc(O)cc1
outcome [18]: inactive

O=C(O)CC(O)C(=O)O (stereo unspecified)
outcome [3]: inactive
outcome [11]: inactive
outcome [13]: inactive

O=c1[nH]c2ccc(S(=O)CCN3CCC(Cc4ccc(F)cc4)CC3)cc2o1 (stereo unspecified)
AC50 [3]: 5.88 µM (active)
AC50 [4]: 3.25 µM (active)
outcome [18]: inactive
AC50 [15]: 1.88 µM (active)
AC50 [5]: 0.609 µM (active)
AC50 [13]: 6.76 µM (active)
